Inconclusive results are not listed. Calls of active or inactive are those of the source. How the source made its calls, unless noted: active means hit-call score of the fitted dose curve at least 0.9, where 1 is the maximum; inactive means score below 0.9.

This is an account of results in PubChem BioAssay (EPA / NIEHS).

A short description of test [1]: CCTE_Harrill_HTTr_Apoptosis_MCF7: CCTE's 6-hour Apoptosis Assessment for the High-Throughput Transcriptomics (HTTr) Platform, in MCF-7 cells cultured in DMEM + 10% fetal bovine serum, Harrill Lab (AID 2284011). In short, it runs like this:
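MCF-7 cells in DMEM + 10% fetal bovine serum were exposed to chemicals for 6 hours over an eight-point dilution series. Caspase-3/7 activation was imaged by high content imaging with CellEvent Caspase 3/7 Green; bidirectional fitting used DMSO as baseline.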

Test [2] can be described thus: CCTE_Harrill_HTTr_CellCount_MCF7: CCTE's Cell Proliferation Assessment for the High-Throughput Transcriptomics (HTTr) Platform, Harrill Lab (AID 2284012; active means hit-call score of the fitted dose curve at least 0.9, where 1 is the maximum;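 further: intended direction is loss of nuclei count meaning fewer cells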). In short, it runs like this: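 For this full-screen endpoint, MCF-7 cultures received eight compound dilutions for six hours. Well nuclei counts from Hoechst imaging were analyzed relative to DMSO.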
The nature of test [3]: CCTE_Shafer_MEA_acute_burst_number: CCTE's Neural Acute Assay for Single-Electrode Bursts, Shafer Lab (AID 2284013). The essentials: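 Burst totals were derived with adaptive spike detection (8x rms threshold) on filtered signals from rat cortical cultures; change relative to pre-treatment baseline after 40-min compound exposure (0.03-40 uM) was fitted in the negative direction against DMSO.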

Test [4] can be described thus: CCTE_Shafer_MEA_acute_per_burst_spike_number_mean: CCTE's Neural Acute Assay for Average Number of Spikes Per Burst, Shafer Lab (AID 2284015).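 Further: hits are decreases in mean spikes per burst versus baseline.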 The essentials:
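Primary rat cortical neurons on 48-well MEA plates, treated on DIV 13 or 15 at 0.03-40 uM. Spontaneous activity recorded 40 min before and 40 min after compound at 37 C; percent change in mean spikes per single-electrode burst per well, fitted in the loss direction versus DMSO.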

A short description of test [5]: CCTE_Shafer_MEA_acute_interburst_interval_mean: CCTE's Neural Acute Assay for Mean Interburst Interval, Shafer Lab (AID 2284016).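 Further: percent change of mean interburst interval versus each well's own pre-dose baseline; curves fitted for decrease in interburst interval relative to DMSO.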 The essentials:
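Primary rat cortical neurons on 16-electrode MEA wells were recorded 40 min at baseline on DIV 13 or 15, then 40 min after compound (0.03-40 uM), at 37 C. Value is percent change in mean interburst interval per well, DMSO as negative control.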

A short description of test [6]: CCTE_Shafer_MEA_acute_burst_percentage_mean: CCTE's Neural Acute Assay for Percentage of Spikes in a Burst, Shafer Lab (AID 2284017).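 On AC50: curve fitted for loss of signal so potency reflects decreased burst percentage.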 In short, it runs like this:
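Primary rat cortical neurons on 16-electrode MEA wells; 40 min baseline recorded at DIV 13 or 15, then 40 min after compound (0.03-40 uM) at 37 C. Well-mean fraction of spikes in single-electrode bursts; percent change from baseline, DMSO as negative control.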

Test [7] can be described thus: CCTE_Shafer_MEA_acute_burst_percentage_std: CCTE's Neural Acute Assay for Standard Deviation of Burst Percentage, Shafer Lab (AID 2284018).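 Further: fitted in the negative direction so actives lower burst percentage SD.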 In short, it runs like this: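 Primary rat cortical neurons on 16-electrode MEA wells were recorded 40 min at baseline (DIV 13 or 15), then 40 min after compound (0.03-40 uM), at 37 C. Well value is SD across electrodes of spikes-in-bursts/total spikes; endpoint is percent change, DMSO-referenced.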

A short description of test [8]: CCTE_Shafer_MEA_acute_per_network_burst_spike_number_mean: CCTE's Neural Acute Assay for Average Number of Spikes in a Network Burst, Shafer Lab (AID 2284019). The essentials: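 Acute exposure of rat primary cortical networks (DIV 13/15) on MEAs; adaptive spike detection at 8x rms noise, 37 C. Percent change in spikes per network burst after 40 min with compound (0.03-40 uM), negative direction vs DMSO.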

A short description of test [9]: CCTE_Shafer_MEA_acute_per_network_burst_spike_number_std: CCTE's Neural Acute Assay for Standard Deviation of Number of Spikes in a Network Burst, Shafer Lab (AID 2284020).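 Further: fitted for decrease in spike-number SD versus DMSO so actives lower it.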 In short, it runs like this: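 Acute MEA exposure, rat cortical neurons, 0.03-40 uM. Per-well % change versus own baseline; DMSO as negative control.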
Test [10] is described as follows: CCTE_Shafer_MEA_acute_per_network_burst_electrodes_number_mean: CCTE's Neural Acute Assay for Mean Number of Electrodes in a Network Burst, Shafer Lab (AID 2284021).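 Further: curves fitted for decreases only so hits reduce electrodes per burst.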 In short, it runs like this: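 Rat primary cortical neurons on 16-electrode MEA wells were recorded 40 min at baseline on DIV 13 or 15, then 40 min after compound (0.03-40 uM), at 37 C. Value is percent change per well, fitted in loss direction versus DMSO.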

A short description of test [11]: CCTE_Shafer_MEA_acute_network_burst_percentage: CCTE's Neural Acute Assay for Percentage of Network Bursts, Shafer Lab (AID 2284022).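 Further: curves fitted for loss so actives lower network burst percentage.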 In short, it runs like this:
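Primary rat cortical neurons on 16-electrode MEA wells, treated on DIV 13 or 15 with compound (0.03-40 uM); 40-min baseline and 40-min post-exposure recordings at 37 C. Value is percent change in spikes within network bursts versus baseline, DMSO negative control.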

A short description of test [12]: CCTE_Shafer_MEA_acute_cross_correlation_area: CCTE's Neural Acute Assay for Area of Cross Correlation, Shafer Lab (AID 2284024).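 Further: area under pooled inter-electrode spike cross-correlation near zero lag as percent change from own baseline; curves fitted for loss of cross-correlation area so actives lower synchrony.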 The essentials: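 Primary rat cortical neurons on 48-well MEA plates (16 electrodes/well) were recorded 40 min at baseline on DIV 13 or 15, then 40 min with compound (0.03-40 uM) at 37 C; cross-correlation area expressed as percent change from baseline.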

Test [13] is described as follows: CCTE_Shafer_MEA_acute_cross_correlation_HWHM: CCTE's Neural Acute Assay for Cross Correlation at Half Width at Half Maximum, Shafer Lab (AID 2284026).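 Further: hits are a decrease in cross-correlogram half width relative to DMSO.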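 On outcome: spontaneous network firing of rat primary cortical neurons on multiwell microelectrode arrays.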 In short, it runs like this: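 Primary rat cortical neurons on 16-electrode MEA wells; 40-min baseline on DIV 13 or 15, then 40-min recording with compound (0.03-40 uM) at 37 C. HWHM of spike cross-correlogram expressed as percent change from baseline per well, DMSO reference.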

Test [14] is described as follows: CCTE_Shafer_MEA_acute_synchrony_index: CCTE's Neural Acute Assay for Synchrony, Shafer Lab (AID 2284027).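 Further: network synchrony index of spontaneous spiking in primary rat cortical neurons on MEAs; fitted for loss of signal so actives lower synchrony relative to DMSO.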 In short, it runs like this:
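Acute exposure of rat primary cortical neurons (DIV 13 or 15) at 0.03-40 uM. Synchrony index, 40 min before vs after, as % change relative to DMSO control.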

A short description of test [15]: CCTE_Shafer_MEA_dev_firing_rate_mean: CCTE's Neural Network Formation Assay for Mean Firing Rate, Shafer Lab (AID 2284031).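 On AC50: curve fitted for loss of firing so AC50 reflects decreased mean firing rate.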 The essentials:
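Extracellular spike frequency, AUC over DIV 5–12 recordings, in rat cortical neuron MEA cultures dosed from plating; loss direction vs DMSO.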

Test [16] in a line: CCTE_Shafer_MEA_dev_per_burst_spike_percent: CCTE's Neural Network Formation Assay for Percent of Spikes in a Burst, Shafer Lab (AID 2284032).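 On AC50: fitted as a decrease in burst spike percentage below DMSO baseline.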 In short, it runs like this:
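Value is trapezoidal AUC over recordings on days 5, 7, 9 and 12 of the well-mean fraction of spikes falling in single-electrode bursts; rat cortical cultures exposed continuously from plating, treatment renewed DIV 5 and 9, fitted downward against DMSO.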

Test [17] in a line: CCTE_Deisenroth_AIME_384WELL_CTox_Active: Cytotoxicity Assessment (CTOX) in CCTE's 384-well Estrogen Receptor Transactivation Assay with AIME metabolic competence (metabolism positive), Deisenroth Lab (AID 2284037; active means hit-call score of the fitted dose curve at least 0.9, where 1 is the maximum;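 further: chemicals first conditioned 2 h by alginate-bound induced rat liver S9 before cells; activity means signal loss indicating cell death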). In short, it runs like this: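 VM7Luc4E2 breast cells received medium pre-incubated 2 h with chemical over alginate microspheres holding induced male Sprague Dawley rat liver S9; viability read 24 h later by protease-substrate fluorescence. Loss of signal, bidirectional fit, 0.002–200 uM.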

A short description of test [18]: CCTE_Deisenroth_AIME_384WELL_CTox_Inactive: Cytotoxicity Assessment (CTOX) in CCTE's 384-well Estrogen Receptor Transactivation Assay without AIME metabolic competence (metabolism negative), Deisenroth Lab (AID 2284039; active means hit-call score of the fitted dose curve at least 0.9, where 1 is the maximum;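 further: cell viability via live-cell protease substrate cleaved to fluorescent probe; cells exposed 24 h to medium preincubated 2 h with alginate-water beads without S9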). In short, it runs like this:
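VM7Luc4E2 human breast cells received conditioned medium from a 2 h incubation of chemical with alginate-water microspheres (no S9), then were exposed 24 h. Viability was read as protease-substrate cleavage to a fluorescent probe; loss of signal was fitted bidirectionally over 0.002–200 uM.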

Take `O=C1NS(=O)(=O)c2ccccc21`: the outcome in test [1], in test [2], in test [4], in test [5], in test [6] and in [7] was inactive. Moreover, the compound was classed as inactive in test [8], in [9], in test [10], in [11], in [13] and in [14]. The result in test [15] and in test [16] was inactive. For the same compound, the figures for the AC50 in [3] and in [12] were 0.003 µM (active) and 0.00962 µM (active), respectively.
As for `CCCCCCCCCCCC`, the outcome in [1], in test [2], in test [3], in [4], in [5] and in [6] was inactive. Besides, the compound was classed as inactive in test [7], in test [8], in test [9], in test [10], in [11] and in test [12]. In addition, the call in test [13], in [14] and in test [17] was inactive. Moreover, the AC50 (usually the concentration at which the activity in the assay is half-maximal) in test [18] was 100 µM (active).
In the case of `CCCCCCCCCCCC(=O)O`, the outcome in [1] and in [2] was inactive.
Regarding `CS(=O)(=O)c1ccc([C@@H](CC2CCCC2)C(=O)Nc2cnccn2)cc1Cl`, the result in [1] and in [2] was inactive.
For `C[C@]12CC[C@@H]3c4ccc(O)cc4CC[C@H]3[C@@H]1C[C@@H](O)[C@@H]2O`, the result in test [1] and in [2] was inactive.
Take `Nc1ccn([C@@H]2O[C@H](CO)[C@@H](O)C2O)c(=O)n1` (some centres undefined): the result in test [1] and in test [2] was inactive. Besides, the values for the AC50 in test [15] and in test [16] were 0.471 µM (active) and 0.341 µM (active), respectively.
Consider `CCCCc1oc2ccccc2c1C(=O)c1cc(I)c(OCCN(CC)CC)c(I)c1`, for which the outcome in [1], in test [2], in test [3], in [4], in test [5] and in [6] was inactive. Besides, the compound was classed as inactive in [7], in [8], in [9], in test [10], in [11] and in test [12]. For the same compound, in [14], the result was inactive.
With `CC(=O)Nc1ccc(S(N)(=O)=O)cc1`, the result in test [1] and in test [2] was inactive.
As to `CCCCCCCCC(C)=O`, the result in test [1] and in [2] was inactive.
For the compound `CCC(=O)O`, the result in [1] and in test [2] was inactive.
For the compound `CCCCC=O`, the outcome in test [1], in [2], in test [3], in [4], in test [5] and in [6] was inactive. Further, the compound was called inactive in test [7], in [8], in [9], in test [10], in test [12] and in test [13]. Moreover, the outcome in test [14] was inactive. Moreover, the AC50 in test [11] is 32.7 µM (active).
Regarding `Oc1c(Cl)cc(Cl)cc1Sc1cc(Cl)cc(Cl)c1O`, the result in test [1], in test [2], in [3], in [5], in [7] and in test [8] was inactive. Further, the call in test [10] and in [12] was inactive. The AC50 in [4] is 9.08 µM (active); in test [6], 7.11 µM (active); in [9] it was 5 µM (active); in [11], 7.49 µM (active); in test [13], 9.62 µM (active); in test [14] it was 8.67 µM (active).
